Data on 31 compounds can be found in PubChem BioAssay AID504852 (Southern Research Specialized Biocontainment Screening …, 2011).

Potency and affinity values are given separately. Values without a mark were called inactive. No rule for the calls is given here.

This assay can be described thus: THP-1 cell cytotoxicity, dose response, cytotoxicity control, set 3 (AID 504852). To be noted: THP-1 cell viability, cytotoxicity CC50; series mostly up to 100 µM; viability: at the top concentration.
As for `CCC(Sc1nc2ccccc2c(=O)[nH]1)C(=O)Nc1cccc(OC)c1` (stereo unspecified), the viability (as a rule, a read-out of living cells in per cent, often relative to untreated cells) was 87.8%.
Under `CCOC(=O)CSc1nc(C)c(C)c(=O)[nH]1` stands 82.9%; under `CC(C)CCNC(=O)CSc1nc2c(c(=O)[nH]1)CCC2`, 90%; under `COc1ccc(NC(=O)CSc2nc3ccccc3c(=O)[nH]2)cc1`, 80.2%.
The same measure for `O=C(CSc1nccc(=O)[nH]1)NC1CCCCC1`: 98.9%.
The same measure for `Cc1cnc(SCC(=O)NC2CCCCC2)[nH]c1=O`: 110%; for `Cc1nc(SCc2ccccc2Cl)[nH]c(=O)c1C`: 118%.
On to `CCSc1nc(C)c(C)c(=O)[nH]1`, for which the “viability” value was 90.4%.
Under `O=C(CSc1nc2ccccc2c(=O)[nH]1)N1CCOCC1` stands 102%.
Under `O=C(CSc1nc2ccccc2c(=O)[nH]1)NC1CCCC1` stands 113%.
The same measure for `Cc1nc(SCC(N)=O)[nH]c(=O)c1C`: 96.4%.
`CC(C)NC(=O)CSc1nc2ccccc2c(=O)[nH]1`: the “viability” value is 92.5%.
Turning to `CCC(Sc1nc2c(c(=O)[nH]1)CCC2)C(=O)Nc1cccc(OC)c1` (stereo unspecified), the “viability” value was 82.7%.
On to `O=C(CSc1nc2c(c(=O)[nH]1)CCC2)NC1CCCCC1`, for which the “viability” value was 91.5%.
As to `Nc1cc(=O)[nH]c(SCC(=O)NC2CCCCC2)n1`, the “viability” value is 95.4%.
The same measure for `O=C(CSc1ncccn1)NC1CCCCC1`: 88.8%.
As for `Cc1ccc(NC(=O)CSc2nc3ccccc3c(=O)[nH]2)cc1Cl`, the “viability” value is 99%.
The same measure for `CN(C)C(=O)CSc1nc2ccccc2c(=O)[nH]1`: 81.7%; for `COc1cccc(NC(=O)CSc2nc3c(c(=O)[nH]2)CCC3)c1`: 90%.
With `O=C(CSc1nc2ccccc2c(=O)[nH]1)NC1CCCCC1`, the “viability” value was 96.9%.
As for `Cc1c[nH]c(=S)[nH]c1=O`, the “viability” value was 120%.
The same measure for `Cc1nc(SCC(=O)NCCC(C)C)[nH]c(=O)c1C`: 84.9%.
The same measure for `Cc1nc(SCC(=O)NC2CCCC2)[nH]c(=O)c1C`: 98.5%; for `NC(=O)CSc1nc2ccccc2c(=O)[nH]1`: 92.3%.
Under `O=c1[nH]c(SCc2ccccc2Cl)nc2c1CCCC2` stands 93.9%; under `CN1CCC(NC(=O)CSc2nc3ccccc3c(=O)[nH]2)CC1`, 99%; under `Cc1cc(=O)[nH]c(SCC(=O)NC2CCCCC2)n1`, 91.3%.
For the compound `Cn1c(SCC(=O)NC2CCCCC2)nc2ccccc2c1=O`, the “viability” value was 88.7%.
As for `Cc1[nH]c(=S)[nH]c(=O)c1C`, the “viability” value is 104%.
On to `Cc1cc(=O)[nH]c(=S)[nH]1`, for which the “viability” value was 86.5%.
With `O=c1[nH]c(=S)[nH]c2ccccc12`, the “viability” value was 81%.
